Screening results as filed in PubChem.
Tau FP inhib: qHTS for Inhibitors of Tau Fibril Formation, Fluorescence Polarization; Microtubule-associated protein tau (Homo sapiens), P10636; K18 P301L tau heparin fibrillization, Alexa594 FP, 6 h; Potency, µM (doses to about 57.7 µM), hits mostly inhibitors; 280,000 compounds, 0.39% hits; AID 1468, 2008; note: nearly all actives have a fitted effect of over 55% in size
Target sequence (P10636 561-689 P618L limits assumed): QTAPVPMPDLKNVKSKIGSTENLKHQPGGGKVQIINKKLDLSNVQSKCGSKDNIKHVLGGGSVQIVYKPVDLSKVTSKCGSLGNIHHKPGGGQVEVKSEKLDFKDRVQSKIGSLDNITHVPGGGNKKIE
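Steps: dispense K18 P301L tau (15 uM plus 0.24 uM Alexa 594 tracer, final) in pH 7 sodium acetate; add compound; add heparin (20 uM final); incubate 6 hr, 37 C; add ThT (30 uM final); after 1 hr ambient, read FP.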
Tau fluor cs: Counterscreen qHTS for Inhibitors of Tau Fibril Formation, Fluorescence Polarization. tau K18 P301L Alexa594 fluorescence, heparin fibrillization. Potency, µM (top dose mostly 57.7 µM). 280,000 compounds, 0.93% hits; note: nearly all actives have a fitted effect of over 55% in size
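Human tau K18 P301L (15 uM unlabeled, 0.24 uM Alexa 594-labeled) in 100 mM sodium acetate pH 7 with 20 uM heparin, 6 hr at 37 C. ThT 30 uM added, 1 hr ambient; Alexa 594 FP and total fluorescence read at 555/632 nm.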
TRb-SRC2 inh: qHTS for Inhibitors of the Interaction of Thyroid Hormone Receptor and Steroid Receptor Coregulator 2 | AID 1469, 2008 | 280,000 compounds, 0.065% hits | Potency, µM (titrated, usually from 106 µM), most hits filed as inhibitors | TRbeta-SRC2 peptide binding, fluorescence polarization; receptor liganded with 1 µM T3; note: nearly all actives have a fitted effect of over 50% in size
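Each compound concentration gave % activity, normalized to unbound and bound Texas Red SRC2 controls, from polarization read after 5 hr ambient incubation with T3-loaded human TRb LBD.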
TR SRC2 fluor cs: Total Fluorescence Counterscreen for Inhibitors of the Interaction of Thyroid Hormone Receptor and Steroid Receptor Coregulator 2. Potency, µM (series often up to 106 µM). 280,000 compounds, 0.29% hits. TRb/SRC2 Texas Red total fluorescence interference; active = well fitted curve in either direction with a large enough effect; inconclusive = small, poorly fitted or top-dose-only effect
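Human TRb ligand-binding domain at 0.6 uM with 20 nM Texas Red SRC2 peptide in Tris buffer containing 1 uM T3 and 5% DMSO, incubated with compound 5 h at ambient temperature. Total fluorescence (555/632 nm) calculated as parallel + 2 × perpendicular.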
Tau ThT inhib: qHTS for Inhibitors of Tau Fibril Formation, Thioflavin T Binding; recombinant tau K18 P301L (four-repeat tau fragment), heparin-induced fibrillization, ThT fluorescence; Microtubule-associated protein tau (Homo sapiens), P10636; 270,000 compounds, 2.1% hits; Potency, µM (titrated, usually from 57.4 µM), usual class: inhibitors; note: nearly all actives have a fitted effect of over 55% in size
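Aggregation was driven by heparin (20 uM final) acting on recombinant tau […] bearing P301L in 100 mM sodium acetate pH 7; fibrils were detected with Thioflavin T.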
RGS12 GoLoco inh: qHTS Assay for Inhibitors of RGS12 GoLoco Motif Activity (Red Fluorophore). Guanine nucleotide-binding protein G(i) subunit alpha-1 (Homo sapiens), P63096. Gai1:RGS12 GoLoco peptide FP, rhodamine, 10 min. Potency, µM (series often up to 61.6 µM), most hits filed as inhibitors. 230,000 compounds, 0.44% hits. AID 880, 2007; active = well fitted inhibition curve with a large enough effect, not every such curve was filed as active; inactive = no such curve, though single readings can be large or run the other way; note: nearly all actives have a fitted effect of over 30% in size
Target sequence (P63096 whole entry, looked up): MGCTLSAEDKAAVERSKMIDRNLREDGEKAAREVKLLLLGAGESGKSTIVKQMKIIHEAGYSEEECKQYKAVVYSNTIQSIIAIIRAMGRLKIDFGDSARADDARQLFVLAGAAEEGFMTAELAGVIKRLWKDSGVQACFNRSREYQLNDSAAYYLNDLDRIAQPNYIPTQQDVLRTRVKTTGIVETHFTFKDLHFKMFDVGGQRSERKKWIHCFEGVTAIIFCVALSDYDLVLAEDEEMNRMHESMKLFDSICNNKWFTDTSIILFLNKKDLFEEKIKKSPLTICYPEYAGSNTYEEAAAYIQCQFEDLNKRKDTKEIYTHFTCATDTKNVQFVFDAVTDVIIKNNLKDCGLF
Of the large screens only hits and unclear results are named; the others gave an inactive call; ! = a repeat was not active; [ ] = remark or other dose. Sampled rows, rich in hits. Any-hit rate of the full collection: about 3.2%. Unless noted, calls come from the whole dose curve; as a rule, active = well fitted curve in the direction sought with a large enough effect; inconclusive = small, poorly fitted or top-dose-only effect, or another doubt; inactive = no such curve, though single readings can be large; an effect the other way counts as inactive or inconclusive.

COC(=O)[C@@]1(Cc2ccccc2)[C@H]2c3cc(C(=O)N(C)C)n(CCN4CNCC4=O)c3C[C@H]2CN1C(=O)c1ccccc1	none
COc1cc2ccccc2nn1	none
COc1ccc(C2NC(=O)C(C#N)=C(S)N2c2ccccc2)cc1OC (stereo not drawn)	Tau FP inhib inconclusive, Tau ThT inhib inconclusive
CC1Cc2ccccc2N1C(=O)CSc1nnc(-c2ccccc2Cl)o1 (stereo not drawn)	none (no result: RGS12 GoLoco inh)
Cc1ccc(Cn2ncc(Cl)c(Cl)c2=O)cc1	none
Cc1ccc(NC(=O)Cn2c(=O)n(Cc3nc(C)no3)c(=O)c3cc4c(cc32)OCO4)cc1	none (no result: RGS12 GoLoco inh)
CCC(C(=O)NCCc1ccccc1)n1nc(C)n2c(cc3sccc32)c1=O (stereo not drawn)	none (no result: RGS12 GoLoco inh)
CC(=O)c1ccc(NC(=O)c2cc3sccc3n2Cc2ccc(Cl)cc2)cc1	Tau FP inhib 10µM, Tau fluor cs inconclusive (no result: RGS12 GoLoco inh)
Cn1cc(/C=C2\SC(=S)N(NC(=O)c3ccccc3Cl)C2=O)c2ccccc21	Tau ThT inhib 1.1µM
Cc1ccc(C)c(NC(=O)Cn2c(=O)n(CC(=O)NCCc3ccccc3)c(=O)c3ccccc32)c1	none (no result: RGS12 GoLoco inh)
Oc1c(Cl)cc(C(c2cc(Cl)c(O)c(Cl)c2)C(c2cc(Cl)c(O)c(Cl)c2)c2cc(Cl)c(O)c(Cl)c2)cc1Cl	none (no result: Tau FP inhib, Tau fluor cs, TRb-SRC2 inh, TR SRC2 fluor cs, Tau ThT inhib)
Cc1ccc(CNc2ncnc3c2nc2n3CCCC2)cc1	none (no result: RGS12 GoLoco inh)
CC1=NOC(=O)/C1=C\c1ccc(-c2ccc(Br)cc2)o1	Tau ThT inhib 28.2µM
CC1=C/C(=C(/c2ccc(O)c(C)c2)c2ccccc2C(=O)O)C=CC1=O	none (no result: Tau FP inhib, Tau fluor cs, TRb-SRC2 inh, TR SRC2 fluor cs, Tau ThT inhib)
COc1ccc(C(C)(C)C)cc1NC(=O)Nc1ccc2c(c1)OCO2	Tau FP inhib inconclusive, Tau fluor cs 14.1µM[quencher], Tau ThT inhib inconclusive
Cc1ccc(S(=O)(=O)N[C@H](C(=O)O)C(C)C)cc1	none (no result: Tau FP inhib, Tau fluor cs, TRb-SRC2 inh, TR SRC2 fluor cs, Tau ThT inhib)
O=C1CC(c2ccccc2)=NN1c1nc(-c2ccccc2)cs1	Tau FP inhib inconclusive, Tau fluor cs inconclusive, TRb-SRC2 inh inconclusive, TR SRC2 fluor cs 32µM[quencher], Tau ThT inhib 10µM
N#CCCN1CCN(C(=S)c2ccc(-c3ccc(Cl)cc3)o2)CC1	Tau ThT inhib 20µM
CC1=NC(=O)C(N=Nc2cccc(O)c2)N1c1ccccc1 (stereo not drawn)	Tau fluor cs inconclusive, Tau ThT inhib 5.01µM, RGS12 GoLoco inh 15.8µM
Cc1ncc([N+](=O)[O-])n1C[C@H](O)CCl	none (no result: Tau FP inhib, Tau fluor cs, Tau ThT inhib)
CCOc1ccc(C2NC(=O)C(C#N)=C(S)N2c2ccc(C)cc2)cc1OC (stereo not drawn)	Tau FP inhib inconclusive, Tau ThT inhib 31.6µM
C=CCNc1nc2c3ccccc3n(C(C)=O)c2s1	Tau FP inhib inconclusive, Tau fluor cs inconclusive, Tau ThT inhib 28.2µM
CNNC(=S)Nc1cccc(C(F)(F)F)c1	none
Cc1ccc(NC(=S)NC(=O)/C=C/c2ccco2)c(O)c1	Tau ThT inhib inconclusive
C[Si](C)(C)O[Si](C)(C)O[Si](C)(C)C	none (no result: Tau FP inhib, Tau fluor cs, Tau ThT inhib, RGS12 GoLoco inh)
Cc1oc(C)c2c(=O)ccc3c(c12)OC(N)=C(C#N)C3c1ccc(F)cc1 (stereo not drawn)	Tau FP inhib inconclusive, Tau fluor cs inconclusive, Tau ThT inhib 25µM
CC1=NN(c2ccccc2)C(=O)/C1=C\C=C1/N(C)c2ccccc2C1(C)C	Tau FP inhib inconclusive, Tau fluor cs inconclusive, Tau ThT inhib 2.2µM
Cc1ccc(-n2nnnc2SC(C(=O)c2c[nH]c3ccccc23)c2ccccc2)cc1 (stereo not drawn)	Tau FP inhib 11µM, Tau fluor cs inconclusive
Cc1c(C#N)c(O)n(CCO)c(=O)c1N=Nc1ccc(S(N)(=O)=O)cc1	Tau ThT inhib 12.6µM
CC(/C=C(\NC(=O)c1ccccc1)C(=O)N=Nc1c(O)[nH]c2ccc(C)cc12)=C\c1ccccc1	Tau fluor cs inconclusive, Tau ThT inhib 20µM
CCOc1ccc(Cn2c(O)cc(=O)[nH]c2=O)cc1	Tau FP inhib inconclusive, Tau ThT inhib 16µM
CCOc1cc(/C=C2\SC(=O)N(CC(=O)Nc3ccccc3F)C2=O)cc([N+](=O)[O-])c1O	Tau fluor cs inconclusive, Tau ThT inhib 7.9µM
Cc1nn(-c2ccccn2)c2c1C(=O)C(Br)CC2 (stereo not drawn)	Tau FP inhib 3.16µM, Tau fluor cs inconclusive, TRb-SRC2 inh inconclusive, Tau ThT inhib 2.82µM
Cc1ccc(C(C[N+](=O)[O-])Sc2ccc(N)cc2)cc1 (stereo not drawn)	Tau FP inhib inconclusive, Tau fluor cs inconclusive, Tau ThT inhib 18µM
CC[n+]1c(/C=C/c2ccc(N(C)C)cc2)ccc2ccccc21	none
COc1ccc(C2=CC3=C(Br)C(=O)C(C)(O)C(=O)C3=CO2)cc1 (stereo not drawn)	Tau FP inhib inconclusive, Tau fluor cs inconclusive, Tau ThT inhib 18µM!
CN(C)c1ccc(/C=N/N2C(=S)SC(C)(C)C2N(O)C(=O)Nc2ccc([N+](=O)[O-])cc2)cc1 (stereo not drawn)	Tau fluor cs 11.2µM[quencher], Tau ThT inhib 17.8µM
Nc1c(N=Nc2ccc(S(=O)(=O)CCOS(=O)(=O)O)cc2)c(S(=O)(=O)O)cc2cc(S(=O)(=O)O)c(N=Nc3ccc(S(=O)(=O)CCOS(=O)(=O)O)cc3)c(O)c12	TR SRC2 fluor cs 45µM[quencher] (no result: Tau FP inhib, Tau fluor cs, Tau ThT inhib, RGS12 GoLoco inh)
CSc1ccc(CCNC(=O)CN2C(=O)COc3ccc(S(=O)(=O)N4CCCC4)cc32)cc1	TR SRC2 fluor cs inconclusive (no result: RGS12 GoLoco inh)
CCOc1ccccc1-c1nnc2n1N=C(c1cc(OC)ccc1OC)CS2	none (no result: Tau FP inhib, Tau fluor cs, Tau ThT inhib, RGS12 GoLoco inh)
Cn1cc(/C=C2\SC(=O)NC2=S)c2ccccc21	Tau FP inhib inconclusive, Tau fluor cs inconclusive, Tau ThT inhib 2µM
